Compound activity: PubChem BioAssay, National Center for Advancing Translational Sciences (NCATS)
DT40 TDP1 CPT – DT40-hTDP1 cell growth loss with CPT; Potency, µM (doses to about 46.2 µM), inactives show top-dose activity change, negative = growth inhibition, usual class: inhibitors; chicken DT40 Tdp1-/-;hTDP1 cells + 20 nM CPT, ATP luminescence, 48 h; actives 12% (n = 420,000); also: potency is read from the fitted curve at half-maximal effect; nearly all actives have a fitted effect of over 55% in size
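Cell growth measured by CellTiter-Glo luminescence after a minimum 48 h, 37 C compound exposure with 20 nM CPT in Tdp1-knockout DT40 cells stably expressing hTDP1, seeded 400/well; qHTS titration format.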
TDP1 cell noCPT – qHTS for Inhibitors of human tyrosyl-DNA phosphodiesterase 1 (TDP1): qHTS in cells in absence of CPT | DT40 Tdp1-/- hTDP1 cells, no CPT, ATP luminescence, 48 h | Potency, µM (top dose mostly 46.2 µM), for the others: top-dose activity change, negative = growth inhibition, actives largely listed as inhibitors | actives 15% (n = 420,000) | AID 686978, 2013; also: potency is read from the fitted curve at half-maximal effect; nearly all actives have a fitted effect of over 55% in size
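Seeded 400 DT40-hTDP1 cells/well (vehicle DMSO, no 20 nM CPT); pinned compounds; ≥48 hr at 37 °C; CellTiter-Glo luminescence as viability measure.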
VP16 counter – counter-screen for ROR gamma inhibitors: Gal4-VP16 reporter; Drosophila S2 Gal4-VP16 UAS-luciferase, luminescence, 20 h; Potency, µM (series often up to 53.6 µM), inactives show top-dose activity, negative = inhibition, usual class: inhibitors; actives 3.5% (n = 310,000); AID 2546;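 also: Gal4-VP16 expression switched on by copper sulfate through the metallothionein promoter; potency is read from the fitted curve at half-maximal effect; nearly all actives have a fitted effect of over 50% in size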
RORg inh – blocks mouse ROR gamma transcriptional activity | P51450 | Drosophila S2 Gal4-RORgamma UAS-luciferase reporter, 20 h | Potency, µM (doses to about 53.6 µM), for the others: at the top dose activity change, negative = inhibition, most hits filed as inhibitors | actives 5.4% (n = 310,000) | AID 2551; also: potency is read from the fitted curve at half-maximal effect; nearly all actives have a fitted effect of over 60% in size
Target sequence (P51450 whole entry, looked up, the tested form may be a part): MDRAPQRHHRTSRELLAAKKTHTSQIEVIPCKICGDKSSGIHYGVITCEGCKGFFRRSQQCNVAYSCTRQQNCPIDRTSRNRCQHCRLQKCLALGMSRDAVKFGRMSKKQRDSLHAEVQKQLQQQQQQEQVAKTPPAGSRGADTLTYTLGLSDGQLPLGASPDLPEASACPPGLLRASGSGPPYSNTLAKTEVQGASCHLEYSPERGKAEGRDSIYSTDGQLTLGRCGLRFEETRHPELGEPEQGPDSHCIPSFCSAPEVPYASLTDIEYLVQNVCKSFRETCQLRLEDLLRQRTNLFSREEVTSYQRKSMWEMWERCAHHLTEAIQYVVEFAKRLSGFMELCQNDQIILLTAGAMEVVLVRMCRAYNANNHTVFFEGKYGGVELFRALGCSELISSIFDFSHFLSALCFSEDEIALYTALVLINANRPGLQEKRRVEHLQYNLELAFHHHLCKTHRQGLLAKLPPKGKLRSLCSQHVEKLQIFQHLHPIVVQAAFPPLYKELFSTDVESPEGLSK
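Luciferase reporter read in Schneider cells carrying Gal4-RORγ (mouse) and UAS-Photinus luciferase; cells given compound 1 h before 700 uM copper sulfate induction, then incubated 20 h at ambient temperature.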
LDHA block – inhibitors of human lactate dehydrogenase A; activity change, % (values are at about 110 or 230 µM); actives 0.15% (n = 480,000); purified LDHA, NADH/diaphorase-resazurin fluorescence; stronger effect = lower value; P00338; in the data active = activity change below about -30%; inconclusive = mostly about -25% to -30%;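 also: plate controls were DMSO wells for no effect and wells without enzyme for full effect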
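LDH5 2 nM; NADH 0.06 mM, pyruvate 0.2 mM; 200 mM Tris pH 7.4, EDTA, Tween-20; 5 min RT. Detection: diaphorase 0.133 mg/mL + resazurin 37 µM, fluorescence ex540/em590 at 0 and 20 min; normalized to enzyme-free and DMSO wells.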
IL1B secr inh – inhibitors of inflammasome signaling (IL-1 beta secretion); THP-1 LPS/ATP IL-1B secretion, AlphaLISA, 16 h; stronger effect = lower value; activity change, % at 57.5 µM; actives 4.7% (n = 360,000); in the data active = activity change below about -50%; inconclusive = mostly about -30% to -49%
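Secreted IL-1B measured by AlphaLISA bead assay after 16 h compound exposure of THP-1 cells; compounds (final up to 57.5 uM) added 1 h before LPS (250 ng/mL) and ATP (1.25 mM) stimulation; lower signal means less secretion.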
The depositor's hits bear a star; ? = inconclusive; · = no result shown; [ ] = another dose, or the depositor's remark. Only some compounds are listed: those with a hit (about 18% of all), similar ones and a draw of the others. Unless noted, calls follow the shape of the dose curve; as a rule, active = well fitted curve in the direction sought with a large enough effect; inconclusive = small, poorly fitted or top-dose-only effect, or another doubt; inactive = no such curve, though single readings can be large; an effect the other way counts as inactive or inconclusive. Unless noted, % is scaled to controls: 0 for no effect and ±100 for the full control effect.

SMILES	DT40 TDP1 CPT	TDP1 cell noCPT	VP16 counter	RORg inh	LDHA block	IL1B secr inh
COc1ccc(/C=C(\C#N)C(=O)NCc2ccccc2)cc1O	-29%	-29%	-5%	11%	10	-86*
CCCn1c(=O)c2sc(N3CCC(C)CC3)nc2n(CC(=O)Nc2cc(Cl)ccc2C)c1=O	·	·	·	·	4	·
COc1cccc(CC(=O)Nc2nc(-c3cccnc3)cs2)c1	-3%	?	-6%	17%[10 µM]	-3	0
COc1ccccc1N(CC(=O)NC1CCCC1)S(=O)(=O)c1ccc(C)cc1	-21%	-22%	-2%	?	-3	-9
Cc1ccccc1NC(=O)c1c(C)oc2ccc(O)c(CN3CCN(C)CC3)c12	16µM*	?	·	·	-5	·
O=C1CCCCC1C(Nc1ccc(Br)cc1)c1ccccc1 (stereo not given)	2%	1%	-5%	-17%	-2	-72*
Cc1nc2ccccc2nc1CN1C(=O)C2CCCN2C1=O (stereo not given)	·	·	·	·	-2	·
CCOC(=O)C1=C(C)c2ccccc2N(C(=O)OC)C1(C)C(=O)OCC (stereo not given)	10µM*	10µM*	-9%	?	2	-6
NNC(=O)c1n[nH]c2c1CC(C1CCCCC1)CC2 (stereo not given)	5.2µM*	5.8µM*	·	·	-15	-11
CN1C(c2ccc(F)cc2)=CS/C1=C(/C#N)c1nnc(N2CCOCC2)n1-c1ccccc1	?	-11%	-1%	-20%	0	-6
CC(=O)Oc1ccccc1/C=C/c1nc2ccccc2c(=O)o1	-16%	?	10µM*	8.9µM*	3	14
Cc1cccc(NC(=O)CSc2nnc(-c3cc(C)n(-c4ccccc4)c3C)o2)c1C	-8%	?	-12%	?	-7	-80*
CC(C)CNc1nc(C(=O)Nc2nnc(C3CC3)s2)cs1	·	·	·	·	0	·
COc1ccc(-n2ncc3c(=O)n(CC(=O)N4CCCc5ccccc54)cnc32)cc1	?	23µM*	2%	?	-12	-7
N#CC(C(=O)CSc1ccc2c(c1)OCCO2)c1nc(-c2ccccc2)cs1 (stereo not given)	·	·	·	·	8	·
COC(=O)C(=NNc1c(C)n(C)n(-c2ccccc2)c1=O)C(=O)OC	0%	-17%	-2%	-9%	5	-7
CCOC(=O)Cn1c(=NC(=O)C(C)C)sc2c(C)cc(C)cc21	?	15µM*	-7%	21%	-3	31
COc1ccccc1Cn1c(C)c2c(=O)n(-c3ccc(F)cc3)[nH]c2cc1=O	·	·	·	·	2	·
CCN(Cc1ccc(OC)c(F)c1)C(=O)/C=C/c1ccc(S(=O)(=O)N2CCOCC2)cc1	?	23µM*	·	·	-4	-12
Cc1cccc(N2CCN(C(=O)CSc3nc4ccccc4nc3N3CC(C)OC(C)C3)CC2)c1C (stereo not given)	2.1µM*	4.1µM*	-6%	-3%	-2	16
O=C(NCC#Cc1cccc(C(F)(F)F)c1)NC1CCN(Cc2ccccn2)CC1	·	·	·	·	12	·
C#CC(C)(CC)NC(=O)Cc1cccs1 (stereo not given)	·	·	·	·	2	·
O=C(Nc1ccc(-c2nc3cc(NC(=O)c4cccs4)ccc3o2)cc1)c1cccs1	11µM*	13µM*	?	19%	-8	4
Cc1cc(Br)cc(Cl)c1OCC(=O)NCc1cccc(NC(=O)C2CC2)c1	·	·	·	·	0	·
c1ccc(-c2sc3ccccc3c2-c2ccc(OCCN3CCCC3)cc2)cc1	21µM*	15µM*	·	·	4	?
SMILES	DT40 TDP1 CPT	TDP1 cell noCPT	VP16 counter	RORg inh	LDHA block	IL1B secr inh
O=[N+]([O-])c1cc(-c2nnc(Nc3ccc(O)cc3)c3ccccc23)ccc1N1CCOCC1	16µM*	15µM*	?	36%	3	·
CC(C)C(=O)N1CCC2(CC1)Oc1ccc(F)cc1C(=O)C21CC(c2ccc(Cl)cc2)=NO1 (stereo not given)	?	?	-26%	11%	0	-67*
Brc1ccc2ncnc(Nc3ccc(N4CCOCC4)cc3)c2c1	12µM*	9.2µM*	22%	?	5	-16
Cc1cccc(C(C)n2nnc3ccccc32)c1O (stereo not given)	23µM*	?	·	·	-1	32
O=c1[nH]c2cc3c(cc2cc1CN(Cc1nnnn1C1CCCC1)C1CCCC1)OCCO3	16µM*	26µM*	18%	41%	4	-7
CC(C)N1CCC(NC(=S)Nc2ccccc2C(F)(F)F)CC1	·	·	·	·	-5	·
COc1cccc(C2N(c3ccccc3)CCN2c2ccccc2)c1OC	-6%	-22%	-3%	27%	-3	-7
COc1cccc(Cc2nc3ccccc3nc2SCC(=O)Nc2cccc(C)c2)c1	?	?	·	·	-4	·
Cc1ccc(NC(NC(=O)c2cccs2)C(Cl)(Cl)Cl)cc1 (stereo not given)	?	?	-5%	22%	-2	22
Cc1ccc(-c2nc(=S)c3c(n2Cc2ccco2)CCCC3)cc1	?	?	-10%	-29%	-4	30
COc1cc(-c2cc(C(=O)Nc3ccc(S(=O)(=O)NCc4ccco4)cc3)c3ccccc3n2)cc(OC)c1OC	4.6µM*	2.9µM*	1%	21%	-4	-14
CCOC(=O)c1cc(C)n(-c2ccc(OC)c(OC)c2)c1C	?	18µM*	-2%	-6%	11	7
CN(Cc1ccccc1Br)c1cc(C(=O)N2CCOCC2)c2ccccc2n1	·	·	·	·	-20	·
COc1ccc(/C=C2\SC(=N)N(c3nccs3)C2=O)cc1OC	13µM*	5.8µM*	?	0.13µM*	9	-1
S=C(NCCN1CCOCC1)N/N=C/c1cccs1	18µM*	4.1µM*	4.5µM*	1.3µM*	0	-4
O=C(CCN1C(=O)/C(=C/c2ccccc2F)SC1=S)N[C@@H](CO)Cc1ccccc1	?	16µM*	-14%	-35%	-12	-99*
CCOC(=O)c1cccc(Nc2nc(-c3cccnc3)nc3ccccc23)c1	23µM*	10µM*	?	?	-1	-108*
CC1Cc2ccccc2N1C(=O)c1ccc2c(c1)OCO2 (stereo not given)	?	-8%	·	·	0	-64*
CCn1c(C)nc2cc(C(=O)NNC(=S)Nc3ccccc3Cl)ccc21	-24%	-10%	20µM*	11µM*	-4	0
CCC[C@@H](CN1CCC[C@H]1CN1C(N)=NC[C@H]1CC(C)C)N1C[C@@H](Cc2ccccc2)N(CCCC2CCCC2)C1=N	10µM*	12µM*	·	·	2	-66*
Cc1c(CCC(=O)NCc2nc(-c3ccccc3)no2)c(=O)oc2cc(O)ccc12	·	·	·	·	3	·
C#CCNC(=O)C[C@@H]1C[C@@]2(C(=O)OCC)CCC=C2N(Cc2cccc3ccccc23)C1=O	?	16µM*	·	·	2	-9
Cn1c(-c2ccccc2)c(C(=O)C(=O)NC(C)(C)C)c2ccccc21	·	·	·	·	-3	·
